# Data: publication PMC7862700, “An all-to-all approach to the identification of sequence-specific readers for epigenetic DNA modifications on cytosine”
# Assays:
# Assay in all cases: DAPPL (digital affinity profiling via proximity ligation, sequencing); 10 mM Tris-HCl pH 7.5, 50 mM NaCl, 1 mM DTT, 4% glycerol, room temperature, 30 min; GST-TFs on glutathione beads, 16-mer random dsDNA library, 0.1% formaldehyde crosslink after washing; high values mean tight binding
# Details in all cases: protein: recombinant; tags: N-terminal GST; dsDNA, one strand shown
# ELK1 = target: T1, ELK1 (Homo sapiens, UniProt P19419 1-428)
# T1 sequence: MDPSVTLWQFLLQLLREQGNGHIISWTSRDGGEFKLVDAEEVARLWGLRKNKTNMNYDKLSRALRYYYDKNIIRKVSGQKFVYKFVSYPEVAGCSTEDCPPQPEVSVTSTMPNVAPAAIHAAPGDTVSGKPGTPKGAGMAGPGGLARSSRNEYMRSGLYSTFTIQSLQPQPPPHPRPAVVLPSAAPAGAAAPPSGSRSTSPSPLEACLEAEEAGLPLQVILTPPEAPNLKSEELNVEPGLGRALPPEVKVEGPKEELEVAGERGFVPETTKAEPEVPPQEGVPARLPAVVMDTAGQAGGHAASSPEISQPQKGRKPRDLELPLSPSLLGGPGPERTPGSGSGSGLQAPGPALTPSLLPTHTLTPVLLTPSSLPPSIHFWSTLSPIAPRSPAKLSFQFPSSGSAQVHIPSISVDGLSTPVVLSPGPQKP
# Procedure, shortened: (§1)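 Human transcription factors were made in yeast as GST fusions, captured on glutathione beads and barcoded with DNA. With a tag-only sample included, the pool was incubated with 200 nmole of a random double-stranded 16-mer DNA library in Tris/NaCl/DTT/glycerol buffer at room temperature for 30 min, then crosslinked with 0.1% formaldehyde after washing, ligated by proximity, amplified and sequenced. For binding signal, each hexamer's read frequency for a factor is divided by its frequency for the tag-only sample.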
# GABPA = target: T2, GABPA (Homo sapiens, UniProt Q06546 1-454)
# T2 sequence: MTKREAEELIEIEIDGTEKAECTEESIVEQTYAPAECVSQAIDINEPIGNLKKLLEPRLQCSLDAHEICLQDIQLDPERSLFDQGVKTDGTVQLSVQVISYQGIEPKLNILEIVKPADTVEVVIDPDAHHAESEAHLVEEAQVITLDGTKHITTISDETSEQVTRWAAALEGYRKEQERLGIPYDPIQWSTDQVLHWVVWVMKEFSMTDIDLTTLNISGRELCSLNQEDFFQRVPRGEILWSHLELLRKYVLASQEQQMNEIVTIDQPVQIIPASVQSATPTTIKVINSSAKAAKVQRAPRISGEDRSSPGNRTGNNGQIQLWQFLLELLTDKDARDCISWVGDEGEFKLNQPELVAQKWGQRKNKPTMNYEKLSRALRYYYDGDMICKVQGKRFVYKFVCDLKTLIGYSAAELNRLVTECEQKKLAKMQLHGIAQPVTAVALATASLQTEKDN
# Procedure, shortened: as §1
# ERG = target: T3, ERG (Homo sapiens, UniProt P11308 1-479)
# T3 sequence: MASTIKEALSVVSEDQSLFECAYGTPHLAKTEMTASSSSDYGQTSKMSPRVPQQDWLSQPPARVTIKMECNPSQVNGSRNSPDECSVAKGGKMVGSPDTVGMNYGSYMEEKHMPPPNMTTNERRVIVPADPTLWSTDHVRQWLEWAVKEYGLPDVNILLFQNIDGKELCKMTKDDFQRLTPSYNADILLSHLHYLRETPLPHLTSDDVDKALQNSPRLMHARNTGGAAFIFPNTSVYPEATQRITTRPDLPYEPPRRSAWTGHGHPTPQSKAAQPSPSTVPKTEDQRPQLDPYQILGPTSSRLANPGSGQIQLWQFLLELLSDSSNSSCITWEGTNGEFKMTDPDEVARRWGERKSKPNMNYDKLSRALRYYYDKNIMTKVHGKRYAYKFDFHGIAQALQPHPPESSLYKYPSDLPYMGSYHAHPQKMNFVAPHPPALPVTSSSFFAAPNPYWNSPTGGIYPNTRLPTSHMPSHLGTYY
# Procedure, shortened: as §1
# ELF1 = ELF1 (Homo sapiens, UniProt P32519 1-619)
# ELF1, sequence (P32519 whole entry): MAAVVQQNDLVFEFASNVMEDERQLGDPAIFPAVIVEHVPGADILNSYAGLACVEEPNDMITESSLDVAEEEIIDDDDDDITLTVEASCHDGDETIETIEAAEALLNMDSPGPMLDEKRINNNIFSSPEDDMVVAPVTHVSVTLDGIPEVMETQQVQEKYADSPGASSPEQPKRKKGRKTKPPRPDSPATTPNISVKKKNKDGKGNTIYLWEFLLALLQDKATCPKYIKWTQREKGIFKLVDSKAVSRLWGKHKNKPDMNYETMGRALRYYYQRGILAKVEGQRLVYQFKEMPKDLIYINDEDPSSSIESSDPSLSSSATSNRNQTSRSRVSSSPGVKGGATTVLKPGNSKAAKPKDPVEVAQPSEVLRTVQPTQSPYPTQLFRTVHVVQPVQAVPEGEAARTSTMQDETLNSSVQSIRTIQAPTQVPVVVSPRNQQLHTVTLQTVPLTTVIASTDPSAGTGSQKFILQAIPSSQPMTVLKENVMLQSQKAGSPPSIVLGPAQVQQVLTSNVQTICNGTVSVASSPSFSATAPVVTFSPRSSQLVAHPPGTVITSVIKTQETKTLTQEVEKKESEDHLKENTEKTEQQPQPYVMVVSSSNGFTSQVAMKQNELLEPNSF
# Procedure, shortened: as §1
# SPIB = SPIB (Homo sapiens, UniProt Q01892 1-262)
# SPIB, sequence (Q01892 whole entry): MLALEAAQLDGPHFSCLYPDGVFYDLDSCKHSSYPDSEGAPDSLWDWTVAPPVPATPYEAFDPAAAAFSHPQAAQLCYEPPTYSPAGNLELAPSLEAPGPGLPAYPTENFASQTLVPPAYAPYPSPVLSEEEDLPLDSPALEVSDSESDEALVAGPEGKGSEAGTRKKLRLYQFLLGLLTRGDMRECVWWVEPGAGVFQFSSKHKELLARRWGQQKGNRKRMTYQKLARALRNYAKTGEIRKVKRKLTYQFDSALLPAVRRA
# Procedure, shortened: as §1
# ELF4 = ELF4 (Homo sapiens, UniProt Q99607 1-663)
# ELF4, sequence (Q99607 whole entry): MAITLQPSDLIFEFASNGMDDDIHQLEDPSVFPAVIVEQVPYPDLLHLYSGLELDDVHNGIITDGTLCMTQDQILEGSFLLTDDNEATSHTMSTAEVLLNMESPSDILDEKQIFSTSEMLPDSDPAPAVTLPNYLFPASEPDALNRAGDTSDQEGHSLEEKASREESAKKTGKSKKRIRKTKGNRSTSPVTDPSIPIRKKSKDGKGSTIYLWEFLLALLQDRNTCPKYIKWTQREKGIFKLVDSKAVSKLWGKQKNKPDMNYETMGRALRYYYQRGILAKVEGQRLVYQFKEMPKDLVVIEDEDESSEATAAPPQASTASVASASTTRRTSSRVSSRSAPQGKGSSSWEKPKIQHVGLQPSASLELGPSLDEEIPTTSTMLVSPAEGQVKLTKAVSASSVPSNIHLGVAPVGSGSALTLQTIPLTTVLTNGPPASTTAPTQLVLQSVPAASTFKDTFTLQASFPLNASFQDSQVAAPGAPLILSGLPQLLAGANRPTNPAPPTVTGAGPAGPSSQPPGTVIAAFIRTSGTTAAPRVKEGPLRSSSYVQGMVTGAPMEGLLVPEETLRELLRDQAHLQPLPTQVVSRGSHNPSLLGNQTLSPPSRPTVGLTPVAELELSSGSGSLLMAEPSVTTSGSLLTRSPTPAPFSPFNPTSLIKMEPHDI
# Procedure, shortened: as §1
# ELK4 = target: T4, ELK4 (Homo sapiens, UniProt P28324-2 1-405)
# T4 sequence: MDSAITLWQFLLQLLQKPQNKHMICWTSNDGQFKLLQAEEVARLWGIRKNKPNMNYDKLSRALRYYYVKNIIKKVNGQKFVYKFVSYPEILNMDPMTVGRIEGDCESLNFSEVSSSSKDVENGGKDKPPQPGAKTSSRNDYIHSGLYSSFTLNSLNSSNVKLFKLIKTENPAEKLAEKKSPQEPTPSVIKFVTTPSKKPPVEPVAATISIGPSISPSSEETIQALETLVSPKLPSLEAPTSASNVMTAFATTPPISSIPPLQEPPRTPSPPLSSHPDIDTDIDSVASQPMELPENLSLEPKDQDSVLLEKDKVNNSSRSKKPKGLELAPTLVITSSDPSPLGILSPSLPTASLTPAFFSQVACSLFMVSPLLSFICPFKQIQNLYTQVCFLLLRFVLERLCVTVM
# Procedure, shortened: as §1
# ELF3 = target: T5, ELF3 (Homo sapiens, UniProt P78545 1-371)
# T5 sequence: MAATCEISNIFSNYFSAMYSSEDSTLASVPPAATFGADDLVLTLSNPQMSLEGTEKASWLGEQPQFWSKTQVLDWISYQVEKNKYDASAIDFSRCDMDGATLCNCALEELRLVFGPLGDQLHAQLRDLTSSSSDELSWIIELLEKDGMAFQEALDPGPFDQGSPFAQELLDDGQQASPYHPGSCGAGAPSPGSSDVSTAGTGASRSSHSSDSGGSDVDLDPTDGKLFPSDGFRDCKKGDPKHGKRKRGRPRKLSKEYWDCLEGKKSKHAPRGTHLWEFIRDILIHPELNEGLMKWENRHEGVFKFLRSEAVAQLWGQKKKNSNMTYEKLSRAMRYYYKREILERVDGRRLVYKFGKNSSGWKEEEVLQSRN
# Procedure, shortened: as §1
# ERF = target: T6, ERF (Homo sapiens, UniProt P50548 1-548)
# T6 sequence: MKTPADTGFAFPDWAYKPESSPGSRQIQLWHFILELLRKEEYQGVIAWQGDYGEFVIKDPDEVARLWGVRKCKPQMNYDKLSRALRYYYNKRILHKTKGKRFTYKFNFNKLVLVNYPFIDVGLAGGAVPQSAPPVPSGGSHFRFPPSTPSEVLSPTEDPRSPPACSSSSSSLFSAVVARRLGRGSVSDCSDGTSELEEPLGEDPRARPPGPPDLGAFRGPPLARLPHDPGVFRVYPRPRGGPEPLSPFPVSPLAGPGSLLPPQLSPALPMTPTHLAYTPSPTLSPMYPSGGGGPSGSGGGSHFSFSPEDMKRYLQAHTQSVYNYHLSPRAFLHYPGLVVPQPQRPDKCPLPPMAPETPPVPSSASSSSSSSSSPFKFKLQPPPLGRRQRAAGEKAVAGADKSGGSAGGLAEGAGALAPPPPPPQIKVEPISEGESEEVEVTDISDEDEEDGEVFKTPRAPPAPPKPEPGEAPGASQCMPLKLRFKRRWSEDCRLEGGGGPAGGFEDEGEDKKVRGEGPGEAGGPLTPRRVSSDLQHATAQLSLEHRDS
# Procedure, shortened: as §1
# ETV3L = target: T7, ETV3L (Homo sapiens, UniProt Q6ZN32 1-361)
# T7 sequence: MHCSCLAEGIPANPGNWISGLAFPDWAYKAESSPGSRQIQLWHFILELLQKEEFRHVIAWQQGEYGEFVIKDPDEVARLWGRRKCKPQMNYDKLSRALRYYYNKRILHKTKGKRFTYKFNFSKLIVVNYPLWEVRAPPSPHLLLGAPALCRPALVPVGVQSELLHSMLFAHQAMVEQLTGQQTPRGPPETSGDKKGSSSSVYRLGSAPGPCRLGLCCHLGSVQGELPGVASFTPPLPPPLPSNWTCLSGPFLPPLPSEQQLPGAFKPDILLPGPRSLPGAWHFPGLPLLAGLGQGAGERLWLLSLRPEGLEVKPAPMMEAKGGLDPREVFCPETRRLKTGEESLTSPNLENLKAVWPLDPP
# Procedure, shortened: as §1
# SPDEF = target: T8, SPDEF (Homo sapiens, UniProt O95238 1-335)
# T8 sequence: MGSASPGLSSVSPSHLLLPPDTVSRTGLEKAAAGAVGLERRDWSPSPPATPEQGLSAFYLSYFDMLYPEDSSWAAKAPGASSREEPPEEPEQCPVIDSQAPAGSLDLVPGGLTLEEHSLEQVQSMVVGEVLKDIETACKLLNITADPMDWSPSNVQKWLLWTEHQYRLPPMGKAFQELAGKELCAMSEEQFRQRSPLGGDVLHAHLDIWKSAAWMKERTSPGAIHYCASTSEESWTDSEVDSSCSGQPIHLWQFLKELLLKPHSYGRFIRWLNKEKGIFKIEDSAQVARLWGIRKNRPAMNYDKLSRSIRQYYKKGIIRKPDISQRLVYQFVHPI
# Procedure, shortened: as §1
# ETV3 = target: T9, ETV3 (Homo sapiens, UniProt P41162-2 1-143)
# T9 sequence: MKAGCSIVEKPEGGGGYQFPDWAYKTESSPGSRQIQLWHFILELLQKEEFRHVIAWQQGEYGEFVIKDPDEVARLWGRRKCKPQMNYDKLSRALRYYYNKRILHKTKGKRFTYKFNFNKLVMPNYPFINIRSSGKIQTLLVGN
# Procedure, shortened: as §1
# ETV6 = ETV6 (Homo sapiens, UniProt P41212 1-452)
# ETV6, sequence (P41212 whole entry): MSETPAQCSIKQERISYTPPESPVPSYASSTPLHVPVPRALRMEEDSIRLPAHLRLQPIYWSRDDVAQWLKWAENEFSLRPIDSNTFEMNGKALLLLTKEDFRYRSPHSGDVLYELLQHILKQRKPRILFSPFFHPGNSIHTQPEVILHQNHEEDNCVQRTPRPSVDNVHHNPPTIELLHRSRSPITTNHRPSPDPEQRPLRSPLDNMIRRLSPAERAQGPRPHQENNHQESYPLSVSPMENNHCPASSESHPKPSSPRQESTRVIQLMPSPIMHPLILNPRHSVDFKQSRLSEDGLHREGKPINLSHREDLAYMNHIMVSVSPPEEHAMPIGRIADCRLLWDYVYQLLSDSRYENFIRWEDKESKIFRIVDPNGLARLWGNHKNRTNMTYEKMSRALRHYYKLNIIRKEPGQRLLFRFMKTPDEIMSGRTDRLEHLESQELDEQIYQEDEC
# Procedure, shortened: as §1
# ELK3 = target: T10, ELK3 (Homo sapiens, UniProt P41970 1-407)
# T10 sequence: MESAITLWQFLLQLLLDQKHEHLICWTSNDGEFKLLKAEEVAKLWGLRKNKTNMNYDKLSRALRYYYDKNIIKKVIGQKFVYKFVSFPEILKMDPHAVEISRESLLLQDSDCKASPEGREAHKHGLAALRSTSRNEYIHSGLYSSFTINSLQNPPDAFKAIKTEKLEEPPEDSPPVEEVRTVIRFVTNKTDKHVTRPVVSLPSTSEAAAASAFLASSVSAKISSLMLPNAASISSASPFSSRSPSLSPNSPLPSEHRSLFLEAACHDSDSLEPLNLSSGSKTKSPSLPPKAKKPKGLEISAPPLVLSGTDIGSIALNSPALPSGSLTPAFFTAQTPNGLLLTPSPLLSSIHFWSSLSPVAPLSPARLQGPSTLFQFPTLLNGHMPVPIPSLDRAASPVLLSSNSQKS
# Procedure, shortened: as §1
# ETV2 = target: T11, ETV2 (Homo sapiens, UniProt O00321 1-342)
# T11 sequence: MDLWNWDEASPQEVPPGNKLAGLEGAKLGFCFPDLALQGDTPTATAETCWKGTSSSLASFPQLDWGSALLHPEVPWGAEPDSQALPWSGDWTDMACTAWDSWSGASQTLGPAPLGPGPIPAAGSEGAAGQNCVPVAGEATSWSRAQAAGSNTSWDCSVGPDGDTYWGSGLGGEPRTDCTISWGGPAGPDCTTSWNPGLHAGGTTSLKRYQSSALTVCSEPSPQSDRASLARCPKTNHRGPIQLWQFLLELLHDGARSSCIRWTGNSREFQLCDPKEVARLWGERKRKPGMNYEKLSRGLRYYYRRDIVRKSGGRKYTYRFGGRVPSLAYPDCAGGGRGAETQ
# Procedure, shortened: as §1
Sequence,binding signal (ELK1),binding signal (GABPA),binding signal (ERG),binding signal (ELF1),binding signal (SPIB),binding signal (ELF4),binding signal (ELK4),binding signal (ELF3),binding signal (ERF),binding signal (ETV3L),binding signal (SPDEF),binding signal (ETV3),binding signal (ETV6),binding signal (ELK3),binding signal (ETV2)
CACCTG,"1.06 fold enrichment (6-mer frequency, TF over GST control)","1.01 fold enrichment (6-mer frequency, TF over GST control)","1.06 fold enrichment (6-mer frequency, TF over GST control)","1.09 fold enrichment (6-mer frequency, TF over GST control)","1.03 fold enrichment (6-mer frequency, TF over GST control)","1.08 fold enrichment (6-mer frequency, TF over GST control)","1.09 fold enrichment (6-mer frequency, TF over GST control)","1.05 fold enrichment (6-mer frequency, TF over GST control)","1.07 fold enrichment (6-mer frequency, TF over GST control)","1.05 fold enrichment (6-mer frequency, TF over GST control)","1.07 fold enrichment (6-mer frequency, TF over GST control)","1.03 fold enrichment (6-mer frequency, TF over GST control)","1.06 fold enrichment (6-mer frequency, TF over GST control)",,
CAAACG,"1.04 fold enrichment (6-mer frequency, TF over GST control)","1.05 fold enrichment (6-mer frequency, TF over GST control)",,"1.04 fold enrichment (6-mer frequency, TF over GST control)",,,"1.05 fold enrichment (6-mer frequency, TF over GST control)","1.06 fold enrichment (6-mer frequency, TF over GST control)","1.03 fold enrichment (6-mer frequency, TF over GST control)",,"1.02 fold enrichment (6-mer frequency, TF over GST control)","1.04 fold enrichment (6-mer frequency, TF over GST control)","1.02 fold enrichment (6-mer frequency, TF over GST control)","1.07 fold enrichment (6-mer frequency, TF over GST control)","1.02 fold enrichment (6-mer frequency, TF over GST control)"
